We go through 62 molecules from PubChem BioAssay AID368 (University of Pittsburgh Molecular Library Screening Center, 2006).

Screen size: about 65,000 compounds; about 85 (0.1%) were called active. The list comes from a sample in which actives are over-represented; it also holds similar structures and randomly drawn compounds. Unmarked numbers belong to inactive results. No stated cut-off is given here; in the data, active means inhibition above about 50%; inactive means the rest.

The term inhibition denotes the change of the read-out against control, counted positive when it falls.

The experiment deals with M-phase inducer phosphatase 2 (Homo sapiens) (UniProt P30305). Briefly: inhibitors of Cdc25B phosphatase catalytic domain, primary screen, biochemical, OMFP fluorescence (AID 368). Particulars: recombinant Cdc25B, OMFP fluorescence Ex485/Em525; stronger effect = higher value;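 compounds tested at 10 µM final in the well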.
Sequence of M-phase inducer phosphatase 2 (Homo sapiens) (P30305 whole entry, looked up, the tested form may be a part): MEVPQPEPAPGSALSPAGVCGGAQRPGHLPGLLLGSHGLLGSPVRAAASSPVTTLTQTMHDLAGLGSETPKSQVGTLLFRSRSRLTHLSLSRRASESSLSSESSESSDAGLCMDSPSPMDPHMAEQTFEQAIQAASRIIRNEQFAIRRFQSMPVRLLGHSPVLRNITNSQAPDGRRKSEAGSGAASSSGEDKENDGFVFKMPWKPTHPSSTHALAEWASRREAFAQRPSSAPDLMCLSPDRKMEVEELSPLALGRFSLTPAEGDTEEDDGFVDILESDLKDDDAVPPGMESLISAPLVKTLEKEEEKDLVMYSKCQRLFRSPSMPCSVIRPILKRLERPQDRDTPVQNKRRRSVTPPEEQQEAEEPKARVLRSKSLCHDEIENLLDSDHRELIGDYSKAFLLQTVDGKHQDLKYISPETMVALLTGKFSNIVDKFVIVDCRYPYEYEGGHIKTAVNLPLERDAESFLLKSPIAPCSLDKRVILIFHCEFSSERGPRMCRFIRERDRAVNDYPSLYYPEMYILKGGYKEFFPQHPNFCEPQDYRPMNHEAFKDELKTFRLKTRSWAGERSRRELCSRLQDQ
Take `CCn1c(NCCc2ccc(OC)c(OC)c2)nc2c1c(=O)n(C)c(=O)n2C`: the inhibition is 7.88%.
For the molecule `CC1CCCC(N2CCN(C(=O)c3ccc(F)cc3)CC2)C1` (configuration not stated), the inhibition was -7.26%.
To `c1ccc(CSc2nnc(-c3ccco3)c(-c3ccco3)n2)cc1` belongs 50.3% (active); to `COc1cccc(N(CC(=O)Nc2cccc(F)c2)S(C)(=O)=O)c1`, -4.86%.
For `Fc1ccccc1CCNc1nnnn1-c1ccccc1`, the inhibition is 0.973%.
To `CCOC(=O)C1=C(C)NC(C)=C(C(=O)OCC)C1C1=COCCO1` belongs 1.59%; to `COc1ccc(S(=O)(=O)N(C)CC(=O)Nc2ccc3c(c2)OCCO3)cc1OC`, -5.79%.
In the case of `Cc1ccc(CNC(=O)CN2CCN(Cc3ccc(Cl)cc3)C2=O)cc1`, the inhibition was 1.98%.
With `c1ccc2c(NCC3CCCO3)nc(-c3ccncc3)nc2c1` (configuration not stated), the inhibition is 1.5%.
Consider `Cc1ccc(S(=O)(=O)N2C3C=CC(C3)C2C(=O)O)cc1` (configuration not stated), for which the inhibition was -0.599%.
As for `CC(C)OC(=O)c1sc2nc3c(cc2c1N)C(=O)CCC3`, the inhibition is 15.7%.
Take `CC(=O)Nc1ccc(S(=O)(=O)NCCc2ccccc2)cc1`: the inhibition was -7.41%.
As to `O=C(N1CCOCC1)N(Cc1ccccc1)c1ccccn1`, the inhibition is -13.1%.
Turning to `O=C(COc1cccc(-n2cnnn2)c1)NCCC1=CCCCC1`, the inhibition is -1.12%.
In the case of `NS(=O)(=O)c1ccc(NS(=O)(=O)/C=C/c2ccccc2)cc1`, the inhibition was 4.88%.
As to `N#Cc1ccc(COC(=O)Cn2nnc(-c3ccccc3)n2)cc1`, the inhibition is -19.8%.
As for `Cc1nn(Cc2ccc(Cl)c(Cl)c2)c(C)c1NC(=O)c1cc(C2CC2)on1`, the inhibition is -9.41%.
As for `NC(=O)CSC1=Nc2ccccc2C2=NC(CCC(=O)NCc3ccc(F)cc3)C(=O)N12` (configuration not stated), the inhibition is -3.7%.
Regarding `CCOC(=O)c1c(C)nc(-c2ccccc2)nc1NC(=O)C(C)C`, the inhibition was -5.5%.
As to `O/N=C(\c1ccc2c(c1)OCCO2)C1CCCCC1`, the inhibition was -1.56%.
Turning to `CCC1SC2=NCCN2C1(O)c1ccc(Cl)cc1` (configuration not stated), the inhibition is 1.15%.
Take `CCOc1ccccc1N(CC(=O)NC1CCCCC1)C(=O)CCCC(=O)Nc1ccccn1`: the inhibition is -10.5%.
The result for `COc1ccc(C)cc1NC(=O)c1[nH]c(C)c(C(C)=O)c1C` reads -7.67%.
For `O=C(C1CCN(c2nnc(-n3cccc3)s2)CC1)N1CCc2ccccc2C1`, the inhibition was -4.75%.
Take `COc1ccccc1Nc1ncnc2c1oc1ccccc12`: the inhibition was 14.9%.
To `Cc1cc(NS(=O)(=O)c2ccccc2)no1` belongs -0.238%.
For `Cc1cc(Cl)c(S(=O)(=O)NCc2cccnc2)cc1OCC(N)=O`, the inhibition was -3.27%.
Turning to `CC1CCCC(C)N1C(=O)CN1CCN(c2nc(-c3ccc(F)cc3)cs2)CC1` (configuration not stated), the inhibition was -8.69%.
With `CC(=O)N1CCN(C(=O)Nc2cccc(C(F)(F)F)c2)CC1`, the inhibition was -11.9%.
In the case of `CCOC(=O)N1CCN(CC(=O)c2c(C)[nH]c3ccccc23)CC1`, the inhibition was 60% (active).
Turning to `Cc1ccc(C(c2nnnn2CS(=O)(=O)c2ccc(C)cc2)N2CCC(C(N)=O)CC2)cc1` (configuration not stated), the inhibition is -6.28%.
With `O=S(=O)(NCc1ccccn1)c1ccc(F)cc1`, the inhibition is -7.59%.
As for `O=S(=O)(c1cccc(-c2nnc(SC(F)F)n2-c2ccccc2)c1)N1CCCCC1`, the inhibition was 10.3%.
For `C=CCNC(=O)C1CC=CCC1C(=O)O` (configuration not stated), the inhibition was -12.3%.
Turning to `COc1cc2cc(CN(CCN3CCCC3)C(=O)Nc3ccccc3Cl)c(=O)[nH]c2cc1OC`, the inhibition was -1.08%.
As to `COCCCN1C(=O)c2ccc(C(=O)Nc3ccc(OC)cc3OC)cc2C1=O`, the inhibition is -4.42%.
On to `CCOC(=O)c1ccn(-c2nc(-c3ccco3)cc(C(F)(F)F)n2)n1`, for which the inhibition is -12.2%.
Regarding `CCc1c(C)n([O-])c2c([n+]1=O)CCCCC2`, the inhibition was -6.36%.
Regarding `COC(=O)c1ccc(NC(=O)CSc2nnc(CNc3ccc(OC)cc3)n2C)cc1`, the inhibition was -15.2%.
Turning to `CCOC(=O)c1c(NC(=O)c2cccs2)sc(C)c1C`, the inhibition is -1.19%.
Take `CCCC(=O)Nc1ccc(C(=O)NCCCn2ccnc2)cc1`: the inhibition was 2.06%.
Regarding `CCCN1CCN(CCCNC(=O)CN2C(=O)COc3ccccc32)CC1`, the inhibition was -2.33%.
As for `CC1CN(C(=O)c2ccc3c(c2)OCO3)OC(c2ccccc2)O1` (configuration not stated), the inhibition was -8.81%.
To `CCn1c(SCC(=O)Nc2cccc(F)c2)nnc1-c1cc2cc(Br)ccc2o1` belongs -5.35%; to `CCCOP(=O)(c1ccc(N(C)C)cc1)C(O)c1cc(OC)c(OC)c(OC)c1` (configuration not stated), -0.929%; to `CC(=O)c1c(C)c[nH]c1C`, -2.46%.
Turning to `Cc1csc(NC(=O)NC2(C(F)(F)F)Oc3ccccc3O2)n1`, the inhibition was -7.31%.
The result for `COCCNC(=O)C(c1ccc(C)o1)N(Cc1cccs1)C(=O)c1snc(C(N)=O)c1N` (configuration not stated) reads -5.11%.
As to `CCCCc1cc(=O)oc2cc(C)cc(OCc3nn[nH]n3)c12`, the inhibition is -4.64%.
On to `Fc1ccccc1C(c1nnnn1Cc1ccc2c(c1)OCO2)N1CCN(Cc2ccccc2)CC1` (configuration not stated), for which the inhibition is -4.84%.
`CC1(C)CC(O)C(CCC(O)c2ccccc2)C(C)(C)N1` (configuration not stated): the inhibition is -23.8%.
To `COc1ccccc1C1/C(=C(/O)c2ccc(OC(C)C)cc2)C(=O)C(=O)N1c1cc(C)on1` (configuration not stated) belongs 22%.
As to `COc1cccc2c(C)c(C(=O)O)[nH]c12`, the inhibition was 50.5% (active).
On to `COc1cc(-c2noc(C3CCCN(S(=O)(=O)c4cccc(Cl)c4)C3)n2)cc(OC)c1OC` (configuration not stated), for which the inhibition was 3.35%.
On to `O=C(Nc1cccc(C(=O)N2CCCC2)c1)c1ccccc1`, for which the inhibition was -4.63%.
For `O=C(NC1(C(F)(F)F)N=C2SCCN2C1=O)c1ccco1` (configuration not stated), the inhibition was 0.794%.
The result for `CC(C)Cc1cc(C(=O)NCCc2ccccc2)no1` reads -7.12%; that for `CC1=C(C)CC2C(=O)N(c3cccc4ccccc34)C(=O)C2C1` (configuration not stated), -7.9%.
For the molecule `c1ccc(CSc2nnc(-c3ccco3)n2Cc2ccccc2)cc1`, the inhibition is -11.9%.
For the molecule `CC(C)Oc1ccc(C(=O)Nc2cc(=O)n(C)c(=O)n2C)cc1`, the inhibition is -9.38%.
To `C=CCn1c(SCC(=O)NC23CC4CC(CC(C4)C2)C3)nc(O)cc1=O` belongs 2.29%.
For the molecule `O=C(c1ccco1)N1CCN=C1SCc1cccc(Cl)c1`, the inhibition was -9.08%.
